Data published in PubChem BioAssay.
Unmarked numbers belong to inactive results. The list shows a part of the results. Activity calls are given as the source filed them. Rule as the data show it, unless noted: active = inhibition above about 33%; inactive = the rest.

Tests used:
[1] = target: Nuclear receptor coactivator 3 (Homo sapiens) (UniProt Q9Y6Q9); experiment: NCOA3 GAL4-fusion reporter inhibition – cell-based, luminescence, quadruplicate, confirmation (AID 588792;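 active = mean inhibition over 43.08%, the solvent-only control mean plus 3 SD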;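 also: 0% = DMSO treated cells and 100% = gossypol at 36 µM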); settings: HEK293 GAL4-SRC3 luciferase reporter, at 3.6 µM, stronger effect = higher value
Sequence of Nuclear receptor coactivator 3 (Homo sapiens) (Q9Y6Q9 whole entry, looked up, the tested form may be a part): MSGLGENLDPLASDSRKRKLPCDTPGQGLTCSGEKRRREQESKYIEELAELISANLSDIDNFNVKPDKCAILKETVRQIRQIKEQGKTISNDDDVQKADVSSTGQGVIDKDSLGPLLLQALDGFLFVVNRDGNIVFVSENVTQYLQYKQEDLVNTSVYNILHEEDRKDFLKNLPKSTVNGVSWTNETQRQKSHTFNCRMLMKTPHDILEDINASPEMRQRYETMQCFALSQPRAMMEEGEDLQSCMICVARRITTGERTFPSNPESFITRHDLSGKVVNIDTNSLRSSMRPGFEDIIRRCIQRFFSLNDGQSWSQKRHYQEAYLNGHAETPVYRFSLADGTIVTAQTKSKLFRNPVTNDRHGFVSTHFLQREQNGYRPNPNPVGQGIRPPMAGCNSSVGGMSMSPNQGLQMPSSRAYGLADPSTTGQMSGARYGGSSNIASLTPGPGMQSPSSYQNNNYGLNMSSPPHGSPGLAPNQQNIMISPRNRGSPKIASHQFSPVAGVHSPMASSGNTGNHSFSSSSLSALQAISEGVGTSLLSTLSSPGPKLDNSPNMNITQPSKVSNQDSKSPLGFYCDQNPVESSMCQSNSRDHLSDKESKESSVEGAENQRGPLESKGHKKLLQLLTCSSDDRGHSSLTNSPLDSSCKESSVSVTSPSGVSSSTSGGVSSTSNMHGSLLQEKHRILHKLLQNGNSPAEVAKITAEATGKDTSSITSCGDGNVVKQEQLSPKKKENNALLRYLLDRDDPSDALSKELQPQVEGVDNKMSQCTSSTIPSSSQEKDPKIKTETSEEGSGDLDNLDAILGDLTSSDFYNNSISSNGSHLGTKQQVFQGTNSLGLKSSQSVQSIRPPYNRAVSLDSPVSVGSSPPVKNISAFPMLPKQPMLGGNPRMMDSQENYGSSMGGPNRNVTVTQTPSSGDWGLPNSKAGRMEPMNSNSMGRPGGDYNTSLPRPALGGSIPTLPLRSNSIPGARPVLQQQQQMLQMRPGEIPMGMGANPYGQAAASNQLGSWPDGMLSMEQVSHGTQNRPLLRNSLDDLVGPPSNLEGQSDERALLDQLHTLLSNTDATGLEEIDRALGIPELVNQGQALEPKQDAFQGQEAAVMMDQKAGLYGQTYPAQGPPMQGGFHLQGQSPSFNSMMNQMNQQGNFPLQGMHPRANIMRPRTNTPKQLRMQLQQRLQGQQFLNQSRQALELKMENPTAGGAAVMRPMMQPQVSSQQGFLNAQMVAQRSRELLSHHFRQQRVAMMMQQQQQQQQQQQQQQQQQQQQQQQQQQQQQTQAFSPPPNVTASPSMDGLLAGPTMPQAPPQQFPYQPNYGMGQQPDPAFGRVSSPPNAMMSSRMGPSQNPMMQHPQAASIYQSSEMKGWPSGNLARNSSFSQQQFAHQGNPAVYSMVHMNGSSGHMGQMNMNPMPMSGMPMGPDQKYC

[2] = tested on: transactivating tegument protein VP16 (Human herpesvirus 1), Gal4-VP16 luciferase reporter; experiment: repression of VP16-driven luciferase reporter – cell-based, luminescence, high throughput, counter-screen for SRC3 inhibitor project (AID 588794; in the data active = inhibition above about 30%); settings: mammalian cells, at 3.6 µM, stronger effect = higher value
[3] = target: Nuclear receptor coactivator 1 (Homo sapiens) (UniProt Q15788); experiment: NCOA1 GAL4-fusion reporter inhibition – cell-based, luminescence, quadruplicate, confirmation (AID 588820;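 active = mean inhibition above 46.68%, the untreated control wells mean plus 3 SD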;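 also: 0% = DMSO wells and 100% = gossypol 36 µM treated wells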); settings: HEK293 GAL4-SRC1 luciferase reporter, at 3.6 µM, stronger effect = higher value
Sequence of Nuclear receptor coactivator 1 (Homo sapiens) (Q15788 whole entry, looked up, the tested form may be a part): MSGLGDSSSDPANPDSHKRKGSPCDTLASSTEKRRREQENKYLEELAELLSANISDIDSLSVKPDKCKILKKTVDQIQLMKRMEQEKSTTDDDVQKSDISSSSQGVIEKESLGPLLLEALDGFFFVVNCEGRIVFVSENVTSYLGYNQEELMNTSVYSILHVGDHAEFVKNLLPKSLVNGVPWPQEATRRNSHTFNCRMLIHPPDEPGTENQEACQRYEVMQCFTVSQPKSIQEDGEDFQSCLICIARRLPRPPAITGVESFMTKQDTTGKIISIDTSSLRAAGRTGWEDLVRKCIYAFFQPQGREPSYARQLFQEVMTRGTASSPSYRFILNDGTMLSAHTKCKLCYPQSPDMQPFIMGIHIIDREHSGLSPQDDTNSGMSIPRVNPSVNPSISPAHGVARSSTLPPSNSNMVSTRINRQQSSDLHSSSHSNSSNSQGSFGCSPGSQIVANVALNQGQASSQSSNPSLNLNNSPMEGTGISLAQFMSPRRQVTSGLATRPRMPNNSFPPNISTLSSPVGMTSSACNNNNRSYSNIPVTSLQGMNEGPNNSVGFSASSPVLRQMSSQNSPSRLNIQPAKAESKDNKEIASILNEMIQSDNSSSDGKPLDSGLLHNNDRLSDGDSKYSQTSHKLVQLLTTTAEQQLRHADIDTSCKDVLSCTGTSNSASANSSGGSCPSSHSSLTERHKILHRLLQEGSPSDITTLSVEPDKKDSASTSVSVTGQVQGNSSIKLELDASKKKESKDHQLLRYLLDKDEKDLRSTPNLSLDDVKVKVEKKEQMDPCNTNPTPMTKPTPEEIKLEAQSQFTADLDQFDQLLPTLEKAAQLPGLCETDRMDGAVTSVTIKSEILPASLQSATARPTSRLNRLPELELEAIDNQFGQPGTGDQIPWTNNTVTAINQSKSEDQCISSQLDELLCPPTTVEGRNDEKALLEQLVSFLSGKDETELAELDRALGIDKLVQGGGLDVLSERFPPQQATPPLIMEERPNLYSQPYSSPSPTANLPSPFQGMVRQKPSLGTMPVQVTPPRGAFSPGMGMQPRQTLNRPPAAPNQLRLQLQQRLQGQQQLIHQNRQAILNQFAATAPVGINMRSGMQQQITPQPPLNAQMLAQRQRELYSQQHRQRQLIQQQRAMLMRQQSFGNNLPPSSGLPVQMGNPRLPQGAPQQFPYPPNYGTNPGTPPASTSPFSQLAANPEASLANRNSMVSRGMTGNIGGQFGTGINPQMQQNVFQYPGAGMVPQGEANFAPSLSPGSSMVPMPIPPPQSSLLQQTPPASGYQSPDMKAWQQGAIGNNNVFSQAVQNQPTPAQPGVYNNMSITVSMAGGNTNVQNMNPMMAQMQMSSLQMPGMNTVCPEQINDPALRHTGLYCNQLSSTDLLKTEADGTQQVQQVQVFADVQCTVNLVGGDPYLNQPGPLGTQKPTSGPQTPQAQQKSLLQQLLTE

[4] = repression of VP16-driven luciferase reporter – cell-based, luminescence, high throughput, counter-screen for SRC1 inhibitor project (AID 588824; in the data active = inhibition above about 25%); settings: cell-based VP16 transactivation luciferase luminescence; at 3.6 µM; stronger effect = higher value
[5] = StAR promoter reporter inhibitors, counter-screen for LRH-1 inverse agonist project, cell-based, luminescence, high throughput (AID 651611; in the data active = inhibition above about 28%); settings: StAR promoter luciferase reporter counterscreen, at 3.6 µM, stronger effect = higher value
[6] = target: Nuclear receptor subfamily 5 group A member 2 (Homo sapiens) (UniProt O00482); experiment: NR5A2 activity suppression in reporter cells – cell-based, luminescence, confirmation (AID 651613; in the data active = inhibition above about 42%;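 also: HEK293T cells co-transfected with LRH-1 and StAR promoter luciferase reporter; 0% = vehicle wells and 100% = parental cells lacking receptor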); settings: cell-based LRH-1 luciferase reporter, inverse agonism; at 3.6 µM; stronger effect = higher value
Sequence of Nuclear receptor subfamily 5 group A member 2 (Homo sapiens) (O00482 whole entry, looked up): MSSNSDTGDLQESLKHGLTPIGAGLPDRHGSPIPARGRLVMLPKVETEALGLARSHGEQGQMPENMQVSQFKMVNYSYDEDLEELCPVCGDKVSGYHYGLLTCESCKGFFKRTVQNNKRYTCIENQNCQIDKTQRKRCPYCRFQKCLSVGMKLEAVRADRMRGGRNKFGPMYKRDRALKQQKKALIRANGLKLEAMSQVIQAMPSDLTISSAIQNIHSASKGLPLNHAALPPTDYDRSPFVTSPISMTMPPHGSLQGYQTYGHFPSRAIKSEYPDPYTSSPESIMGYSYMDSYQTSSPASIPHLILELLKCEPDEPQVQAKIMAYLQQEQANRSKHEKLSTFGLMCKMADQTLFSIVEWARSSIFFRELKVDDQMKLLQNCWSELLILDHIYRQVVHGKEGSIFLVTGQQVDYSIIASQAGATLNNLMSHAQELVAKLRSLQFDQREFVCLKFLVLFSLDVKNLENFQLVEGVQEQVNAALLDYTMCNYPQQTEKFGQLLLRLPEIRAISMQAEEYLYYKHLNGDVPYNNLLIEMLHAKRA

[7] = target: Steroidogenic factor 1 (Homo sapiens) (UniProt Q13285); experiment: inverse agonism at SF1 nuclear receptor – cell-based, luminescence, high throughput, counter-screen for LRH-1 inverse agonist project (AID 651614; in the data active = inhibition above about 44%;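 also: cells cotransfected with StAR promoter reporter and SF1 expression vector; 0% = vehicle on cells with receptor and 100% = vehicle on cells lacking receptor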); settings: cell-based SF1 luciferase reporter, at 3.6 µM, stronger effect = higher value
Sequence of Steroidogenic factor 1 (Homo sapiens) (Q13285 whole entry, looked up, the tested form may be a part): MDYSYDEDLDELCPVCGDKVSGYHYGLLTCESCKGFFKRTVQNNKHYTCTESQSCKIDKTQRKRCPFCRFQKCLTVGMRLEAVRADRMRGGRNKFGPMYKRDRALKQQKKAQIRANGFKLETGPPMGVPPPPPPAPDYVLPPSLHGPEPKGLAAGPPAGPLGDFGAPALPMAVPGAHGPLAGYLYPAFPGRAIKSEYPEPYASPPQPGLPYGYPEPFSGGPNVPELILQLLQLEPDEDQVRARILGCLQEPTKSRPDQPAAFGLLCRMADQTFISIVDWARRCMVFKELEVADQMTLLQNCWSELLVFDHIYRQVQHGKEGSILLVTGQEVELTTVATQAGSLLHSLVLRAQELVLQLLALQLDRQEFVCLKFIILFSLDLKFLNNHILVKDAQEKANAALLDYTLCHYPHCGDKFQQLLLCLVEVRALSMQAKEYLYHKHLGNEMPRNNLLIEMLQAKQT

[8] = compounds suppressing VP16-driven luciferase signal – cell-based, luminescence, high throughput, counter-screen for LRH-1 inverse agonist project (AID 651615); settings: Gal4-VP16 luciferase reporter cells, at 3.6 µM, stronger effect = higher value
[9] = reduced OD of V66 E. coli with T4 gene 2 phage – absorbance, RecBCD inhibitor project, confirmation (AID 651982;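 active = mean inhibition over triplicates exceeding the hit threshold derived in the original primary screen, cut at about 11% in these data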); settings: E. coli V66 + T4 2- phage, growth OD; at 11.9 µM; stronger effect = higher value
[10] = bacterial growth inhibition – absorbance, high throughput, counter-screen for RecBCD inhibitor project (AID 651983; in the data active = inhibition above about 20%;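 also: E. coli strain V66 grown with compound alone and no phage infection; 0% = bacteria with DMSO vehicle only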); settings: E. coli viability, absorbance (OD) growth; at 11.9 µM; stronger effect = higher value
[11] = reduced optical density, T4-challenged addAB+ bacteria – absorbance, E. coli V3065, T4 phage, counter-screen for RecBCD inhibitor project, confirmation (AID 651984;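 active = mean inhibition above the solvent-only control wells' mean plus 3 SD, cut at about 22% in these data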;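 also: higher means less bacterial growth from phage killing when AddAB is blocked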); settings: E. coli expressing H. pylori AddAB + T4 phage, OD growth; at 11.9 µM; stronger effect = higher value; gene 2 mutant T4, recBCD-deleted host

Structure (SMILES)	inhibition [1]	inhibition [2]	inhibition [3]	inhibition [4]	inhibition [5]	inhibition [6]	inhibition [7]	inhibition [8]	inhibition [9]	inhibition [10]	inhibition [11]
O=[N+]([O-])c1cc(CN2CCN(c3ccccc3)CC2)c(O)c2ncccc12	48.3% (active)	56.4% (active)	9.05%	50.8% (active)	59.3% (active)	90.1% (active)	85.7% (active)	73.4% (active)			
CN(C)c1ncnc2c1nnn2C1OC(CO)C(O)C1O (configuration not stated)	82.7% (active)	81.1% (active)	29.6%	81% (active)	91.3% (active)	105% (active)	93.5% (active)	88.8% (active)			
COc1ccc(OC)c(Cc2cnc3nc(N)nc(N)c3c2C)c1	67% (active)	27.5%	59.9% (active)	28.4% (active)	80.7% (active)	62.3% (active)	52.5% (active)	43.9% (active)	79.8% (active)	79.2% (active)	85.3% (active)
Nc1ccc(S(=O)(=O)NNC(=O)C(=O)NNc2ccccc2)cc1	12.2%	8.16%	-15.5%	18.5%	5.29%	18.9%	17.6%	39.2% (active)			
N#Cc1cc2c(nc1SCC(=O)N1CCOCC1)CCCCC2	21.1%	21.5%	-34.5%	-17.9%	-55%	-116%	-87.7%	-62.9%			
CC(=NNC(=S)N1CCN(C2CCCCCC2)CC1)c1ccccn1	50% (active)	83.7% (active)	66.2% (active)	71% (active)	81.8% (active)	98.5% (active)	85.4% (active)	65.2% (active)			
Cc1cc(C)cc(NS(=O)(=O)c2ccc3c(c2)c(=O)n(C)c(=O)n3C)c1	55.2% (active)	36.5% (active)	57.1% (active)	38% (active)	36.2% (active)	54.4% (active)	41.3%	56.9% (active)			
NS(=O)(=O)c1ccc(NC(=O)/C=C/c2ccc3c(c2)OCO3)cc1	10.8%	53.6% (active)	17.1%	52% (active)	47% (active)	61.7% (active)	62.2% (active)	66.2% (active)			
COc1cc(NS(C)(=O)=O)ccc1Nc1c2ccccc2nc2ccccc12	63.6% (active)	-6.87%	61.1% (active)	-3.17%	46.6% (active)	108% (active)	52% (active)	78.8% (active)			
NC(=S)NN=Cc1cc(-c2cccc(N)c2)ccn1	77.3% (active)	53% (active)	64.1% (active)	52.2% (active)	75.3% (active)	93.6% (active)	88% (active)	72.4% (active)			
N=c1c2c(n(Cc3ccc(Cl)cc3)c3c1CCC3)CCC2	55.8% (active)	68.7% (active)	47.1% (active)	61.9% (active)	58.6% (active)	105% (active)	85.1% (active)	78.3% (active)			
NC(=S)NN=Cc1nccc2c(C(F)(F)F)cccc12	86.8% (active)	69.7% (active)	63.9% (active)	56.4% (active)	89.7% (active)	100% (active)	93.2% (active)	66.5% (active)			
Cc1cc(/C=C2\Sc3ccccc3N2C)cc(C)[n+]1CC1CCCO1 (configuration not stated)	37.1%	77.1% (active)	34%	75.3% (active)	77.8% (active)	99.3% (active)	90.5% (active)	89% (active)			
Cn1nccc1C(=O)N/N=C/c1c(O)ccc2ccccc12	73.9% (active)	74.6% (active)	72% (active)	71% (active)	82.4% (active)	101% (active)	86.2% (active)	71.1% (active)			
Cc1nn(Cc2ccc(C(=O)Nc3nccs3)cc2)c(C)c1Cl	21.7%	45.6% (active)	17.9%	43.8% (active)	46.8% (active)	62.3% (active)	67% (active)	64.6% (active)			
Cc1ccc(-c2cc3cccc[n+]3cc2-c2ccc(C)cc2)cc1	72.3% (active)	53.5% (active)	35.9%	64.4% (active)	56.9% (active)	91.7% (active)	83.4% (active)	79.4% (active)			
O=C(N/N=C(\c1ccccc1)c1cccnc1)c1cccc(F)c1	37.5%	31.2% (active)	31%	43% (active)	84% (active)	97.7% (active)	85.7% (active)	58.5% (active)			
COc1cc(C2c3cc4c(cc3C(OC3OC5COC(c6cccs6)OC5C(O)C3O)C3COC(=O)C23)OCO4)cc(OC)c1O (configuration not stated)	72.2% (active)	-8.11%	26%	-26.7%	73.9% (active)	82.6% (active)	54.5% (active)	-36.1%			
